Compound activity (PubChem BioAssay)
N370S GC mod – N370S glucocerebrosidase modulation, Gaucher chaperone candidate; P04062; 0.092% of 330,000 active; N370S GC spleen homogenate, 4MU-glucoside fluorescence; AID 2101; Potency, µM (highest dose often 59.4 µM), most hits filed as inhibitors
aGlu spleen mod – lysosomal alpha-glucosidase (human) modulation. 0.006% of 240,000 active. Potency, µM (doses to about 79.9 µM), hits mostly inhibitors. AID 2112. human spleen homogenate, 4-MU-alpha-glucoside fluorescence
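Compounds were titrated against alpha-glucosidase in spleen homogenate at pH 5.0, with 1 mM 4-methylumbelliferyl substrate for 40 min at 37 C. Reactions were quenched with pH 10 NaOH/glycine and fluorescence measured.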
GLA inh pH 4.5 – alpha-galactosidase A (human) inhibition, pH 4.5; P06280; purified enzyme, 4-MU-alpha-Gal fluorescence, pH 4.5; activity change, negative = inhibition, % at 105 µM; 230,000 tested, under 10 active; AID 1467
Target sequence (P06280 whole entry, looked up): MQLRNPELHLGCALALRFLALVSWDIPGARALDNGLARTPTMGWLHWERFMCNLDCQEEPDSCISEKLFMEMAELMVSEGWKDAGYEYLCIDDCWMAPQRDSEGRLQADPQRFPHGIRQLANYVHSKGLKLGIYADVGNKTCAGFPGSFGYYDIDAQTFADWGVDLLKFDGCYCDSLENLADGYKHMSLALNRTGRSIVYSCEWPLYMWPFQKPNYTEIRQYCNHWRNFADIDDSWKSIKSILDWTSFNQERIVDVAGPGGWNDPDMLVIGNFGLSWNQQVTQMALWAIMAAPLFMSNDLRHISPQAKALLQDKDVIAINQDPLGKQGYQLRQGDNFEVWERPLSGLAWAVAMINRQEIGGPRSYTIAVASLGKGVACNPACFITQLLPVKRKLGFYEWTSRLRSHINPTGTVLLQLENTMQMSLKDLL
GAA glycogen – GAA glycogen-cleavage inhibition or activation. AID 2100. recombinant GAA, glycogen substrate, Amplex Red glucose oxidase fluorescence. P10253. Potency, µM (top dose mostly 76.4 µM), actives largely listed as inhibitors. 0.38% of 300,000 active;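 further: the screen sought inhibitors and activators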
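Recombinant human alpha-glucosidase (4 nM final) hydrolysed bovine liver glycogen (30 ug) for 40 min at 37 C in pH 5.0 citrate/phosphate with 0.01% Tween-20. Released glucose detected by glucose oxidase/Amplex Red, Ex 573/Em 610 nm. Compounds up to 77 uM; AC50 from Hill fits.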
GAA inhib – blocks human lysosomal alpha-glucosidase; P10253; purified human GAA, 4-MU-alpha-glucoside fluorescence; Potency, µM (highest dose often 76.9 µM), usual class: inhibitors; 0.005% of 200,000 active
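Read-out is 4-methylumbelliferone fluorescence (Ex 365/Em 440 nm) after NaOH/glycine stop at pH 10. Enzyme 4 nM, substrate 400 uM, pH 5.0 citrate buffer, 20 min room temperature; AC50 from Hill-equation concentration-response.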
aGal spleen mod – inhibitors or activators of human alpha-galactosidase in spleen homogenate; 0.008% of 240,000 active; human spleen homogenate, 4MU-alpha-Gal fluorescence, 40 min; P06280; Potency, µM (top dose mostly 80 µM), actives largely listed as inhibitors
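Human spleen homogenate (1 ug) was the enzyme source, with 4-methylumbelliferyl-alpha-D-galactopyranoside (1 mM final) in pH 5.0 citrate buffer with 0.01% Tween-20. Compounds were titrated; after 40 min at 37C, NaOH/glycine stop, 4-MU fluorescence read; AC50 from Hill fits.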
Hits are given with their value; i = inactive; ? = inconclusive; nt = no result shown; [ ] = remark or other dose. The list is not random: actives were taken first. Their share in the collection is about 0.43%. The call rests on the fitted dose curve; in most records, active means well fitted curve in the direction sought with a large enough effect; inconclusive means small, poorly fitted or top-dose-only effect, or another doubt; inactive means no such curve, though single readings can be large; an effect the other way counts as inactive or inconclusive.

SMILES | N370S GC mod | aGlu spleen mod | GLA inh pH 4.5 | GAA glycogen | GAA inhib | aGal spleen mod
COc1cc(-c2ccc(N=Nc3ccc4c(S(=O)(=O)O)cc(S(=O)(=O)O)c(N)c4c3O)c(OC)c2)ccc1N=Nc1ccc2c(S(=O)(=O)O)cc(S(=O)(=O)O)c(N)c2c1O | i | i | i | nt | nt | i
OC1OC[C@H](O)[C@@H](O)[C@@H]1O (stereo partly specified) | i | i | nt | nt | nt | i
Oc1ccc(C(c2nnnn2C2CCCCC2)N2CCOCC2)cc1 (stereo unspecified) | i | i | i | i | i | i
CC(C)(C)NC(=S)Nc1ccc(Nc2ccccc2)cc1 | i | ? | i | 14µM | i | i
O=C(COc1cccc2cccnc12)N/N=C/c1ccccc1O | i | i | i | i | nt | i
Cc1c(Cl)cccc1N1C(=O)CC(N(O)c2ccccc2)C1=O (stereo unspecified) | i | i | i | 20µM | i | i
Oc1ccc(/C=N/N2CCCCC2)c(O)c1 | i | nt | nt | 11.2µM | nt | nt
NC(N)=NCCC[C@H](NC(=O)[C@H](Cc1ccccc1)NC(=O)[C@@H]1CCCN1C(=O)[C@H](CO)NC(=O)[C@H](Cc1ccccc1)NC(=O)CNC(=O)[C@@H]1CCCN1C(=O)[C@@H]1CCCN1C(=O)[C@@H](N)CCCN=C(N)N)C(=O)O | i | i | nt | nt | nt | i
O=C(O)c1ccc(-c2ccc3cc(C45CC6CC(CC(C6)C4)C5)c(O)cc3c2)cc1 | i | i | nt | nt | nt | i
CC(C)=CCC/C(C)=C/CC/C(C)=C/CC/C(C)=C/C(=O)O | i | i | nt | nt | nt | i
COc1cccc(-n2sc3c(c2=S)-c2cc(OC)ccc2NC3(C)C)c1 | i | i | i | 39.8µM | i | i
Clc1ccccc1-c1nc(NCc2cccs2)c2ccccc2n1 | 7.1µM | i | nt | nt | nt | i
CCOc1ccc(OCCC(=O)OCC(=O)Nc2cc(C)nn2-c2ccccc2)cc1 | i | nt | nt | nt | nt | nt
C/C(=N\N1CCN(C)CC1)c1ccc(Cl)c(Cl)c1 | i | i | i | 28µM | i | i
CNC(=S)NCCCCc1cnc[nH]1 | i | i | nt | nt | nt | i
COc1ccc(C2=Nn3c(nnc3-c3ccc(OC)cc3OC)SC2)c(OC)c1 | i | i | nt | nt | nt | i
CN(C)c1ccc(N/C=C/C(=O)c2ccco2)cc1 | i[12.8 µM] | i | i | 12.6µM | i | i
COc1ccc(O)c(-c2c(-c3ccc(Cl)cc3)n[nH]c2C)c1 | i | i | i | 10µM | i | i
CC1(C)C(c2ccco2)=[N+]([O-])C2(CCCCC2=O)N1O (stereo unspecified) | i | i | i | i | i | i
C#CCOCCOCCOCCNc1nc(N2CCN(C(=O)CCCCCCCCCCNC(=O)[C@H](CCCCN)n3cc(C)nn3)CC2)nc(N2CCN(C(=O)CCCCCCCCCCNC(=O)[C@@H]([C@H](C)CC)n3cc(CCCCCN)nn3)CC2)n1 | 18µM | nt | nt | nt | nt | nt
O=C(O)/C=C/C(=O)Nc1ccc(O)cc1 | ? | i | i | 31.6µM | i | i
Cc1cc(C)nc(N/N=C/c2ccccc2)n1 | i | i | nt | i | i | i
Cc1cn(C2CC3OCC(NC(=O)C(NC(=O)OC(C)(C)C)C(C)OCc4ccccc4)C3O2)c(=O)[nH]c1=O (stereo unspecified) | i | i | nt | nt | nt | i
Cc1ccc2oc(=O)c(/C=C(\O)c3ccccc3)nc2c1 | i | i | i | ? | i | i
Cc1ccccc1NS(=O)(=O)c1ccc(C(=O)N2CCCC2)cc1 | i | nt | nt | nt | nt | nt
SMILES | N370S GC mod | aGlu spleen mod | GLA inh pH 4.5 | GAA glycogen | GAA inhib | aGal spleen mod
C#CCOCCOCCOCCNc1nc(N2CCN(C(=O)CCCCCCCCCCNC(=O)[C@H](CCCCN)n3cc(CCO)nn3)CC2)nc(N2CCN(C(=O)CCCCCCCCCCNC(=O)[C@H](CCCN=C(N)N)n3cc(C[C@@H](C)CC)nn3)CC2)n1 | 7.9µM | nt | nt | nt | nt | nt
COc1ccc(OC)c(Cc2nnc(CCC(=O)NC(C3CC3)C3CC3)o2)c1 | i | i | i | i | i | i
Cc1ccccc1Nc1nc(NCc2ccco2)c2ccccc2n1 | 20µM | i | i | i | i | i
Cc1c(N=Cc2c(O)n(C)c(=O)c3ccccc23)c(=O)n(-c2ccccc2)n1C | i | i | i | i | ? | i
CC(C)C(=O)c1ccc(O)c(O)c1 | i | i | i | 7.08µM | nt | i
COc1ccc(C(=O)NNC(=S)NC(=O)C(C)(C)C)cc1 | i | i | i | 7.9µM | i | i
Cc1ccsc1/C=N/Nc1nc2ccccc2[nH]1 | i | i | i | 6.3µM | i | i
Cc1ccc(-c2nc3ncccn3c2NC2CCCC2)o1 | i | i | i | 14µM | i | i
COc1ccc(N=Cc2c(O)c3ccccc3n2C(C)=O)cc1 | i | i | i | i | nt | i
CCOC(=O)/C(=N\Nc1ccc(OC)cc1)c1csc(Nc2ccccc2)n1 | nt | i | i | 25µM | i | i
Cc1c(NS(=O)(=O)c2ccccc2)cc(C(C)C)c(O)c1S(=O)(=O)c1ccc(Cl)cc1 | nt | nt | nt | 11.2µM | nt | nt
Cc1cc(/C=C2/C(=O)NN(c3ccccc3)C2=O)c(C)n1-c1ccc(O)cc1 | 8.91µM | i | i | i | i | i
O=S(=O)(Nc1cc(O)cc2cccnc12)c1ccc(Cl)s1 | i | i | nt | nt | nt | i
C[C@@H](c1ccccc1)N1C(=O)[C@H]2[C@H]3[C@H](O)[C@H](O)C/C(=N/NC(=O)OCc4ccccc4)[C@@H]3CC[C@@H]2C1=O | i[12.8 µM] | i[17.4 µM] | nt | nt | nt | i[17.5 µM]
C=CCN=c1scc(C)n1/N=C/c1ccc(O)c(O)c1 | i | i | i | ? | i | i
COc1cc(C2CC(=O)Oc3c2c(=O)[nH]c2ccccc32)cc(OC)c1OC (stereo unspecified) | nt | nt | nt | 50.1µM | nt | nt
C(=N\Nc1nc2ccccc2[nH]1)/c1ccc2c(c1)OCO2 | i | nt | i | 16µM | i | i
O=C(O)COc1ccc(/C=N/n2c(COc3ccccc3)nc3ccccc3c2=O)cc1 | i | i | i | i | i | i
N#C/C(=C\c1cc(O)c(O)c(O)c1)C(N)=O | i | ? | i | 5.01µM | nt | i
C[C@H](NC(=O)CNC(=O)[C@@H](NC(=O)[C@H](Cc1ccccc1)NC(=O)CNC(=O)CNC[C@@H](N)Cc1ccccc1)[C@@H](C)O)C(=O)N[C@@H](CCCN=C(N)N)C(=O)N[C@@H](CCCCN)C(=O)N[C@@H](CO)C(=O)N[C@@H](C)C(=O)N[C@@H](CCCN=C(N)N)C(=O)N[C@@H](CCCCN)C(N)=O | i | i | nt | nt | nt | i
Cc1ccc2nc(-c3ccc(C)o3)c(Nc3ccc4c(c3)OCCO4)n2c1 | nt | nt | nt | 6.3µM | nt | nt
